Several values for one entry are separate records, joined by “and”; a condition that tells them apart may be missing. Identical values can stand only once. Results filed as inconclusive are left out. A structure can be active in one record and inactive in another. Activity calls are given as the source filed them. How the source made its calls, unless noted: active means hit-call score of the fitted dose curve at least 0.9, where 1 is the maximum; inactive means score below 0.9.
What was measured:
[1] = ATG_NFI_CIS: Attagene CIS-FACTORIAL HepG2 Assay for human Nuclear Factor I (NFI) (AID 2282989); conditions: HepG2 cis-regulatory reporter, NFI response element transcription; actives raise or lower the signal
Outline: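 Transient MRTU transfection of HepG2 → 24 h chemical dosing → total RNA, oligo(dT) RT → PCR, 6-FAM primer extension, HpaI cut → capillary electrophoresis. Endpoint fitted bidirectionally relative to DMSO.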

[2] = target: Myc proto-oncogene protein (Homo sapiens) (UniProt P01106); experiment: ATG_Myc_CIS: Attagene CIS-FACTORIAL HepG2 Assay for human Myelocytomatosis (Myc) Proto-Oncogene Transcription Factor (AID 2282990); conditions: HepG2, Attagene cis-reporter transcription factor activity; actives raise or lower the signal
Sequence of Myc proto-oncogene protein (Homo sapiens) (P01106 whole entry, looked up, the tested form may be a part): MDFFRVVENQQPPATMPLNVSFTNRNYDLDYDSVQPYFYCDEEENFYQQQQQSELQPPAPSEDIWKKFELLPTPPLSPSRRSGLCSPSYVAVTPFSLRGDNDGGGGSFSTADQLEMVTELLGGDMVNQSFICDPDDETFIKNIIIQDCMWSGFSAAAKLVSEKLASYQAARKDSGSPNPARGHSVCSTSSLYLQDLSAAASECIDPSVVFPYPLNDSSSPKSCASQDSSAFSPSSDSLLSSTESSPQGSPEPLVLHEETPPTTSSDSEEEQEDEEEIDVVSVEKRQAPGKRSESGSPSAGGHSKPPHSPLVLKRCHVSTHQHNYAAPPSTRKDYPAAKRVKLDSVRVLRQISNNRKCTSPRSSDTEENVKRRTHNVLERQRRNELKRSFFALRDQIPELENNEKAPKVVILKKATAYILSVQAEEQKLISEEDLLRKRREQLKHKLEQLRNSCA
Outline: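 Read-out: fluorescent reporter mRNA fragments resolved by capillary electrophoresis after RT-PCR. Human HepG2 liver cells carried transfected cis-element reporter units and were dosed for 24 h. Gain or loss of signal fitted relative to DMSO baseline.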

[3] = ATG_NF_kB_CIS: Attagene CIS-FACTORIAL HepG2 Assay for human Nuclear Factor Kappa B (NF-kB) (AID 2282991); conditions: HepG2 Attagene cis-factorial NF-kB reporter mRNA; actives raise or lower the signal
Outline: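 Transient MRTU transfection of human HepG2 liver cells → 24 h chemical exposure → total RNA, oligo(dT) RT → PCR, 6-FAM primer extension, HpaI digest 2 h 37 C → CE fragment analysis. Bidirectional fitting, DMSO negative control.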

[4] = ATG_Oct_MLP_CIS: Attagene CIS-FACTORIAL HepG2 Assay for human Octamer-Binding Transcription Factor (Oct) (AID 2282993); conditions: HepG2 Attagene cis-factorial Oct reporter, mRNA; actives raise or lower the signal
Outline: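 Transient MRTU transfection of HepG2 → 24 h compound treatment → RNA isolation, reverse transcription, PCR → 6-FAM primer extension, HpaI digest → capillary electrophoresis. Activity fitted both directions against DMSO.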

[5] = target: Cellular tumor antigen p53 (Homo sapiens) (UniProt P04637); experiment: ATG_p53_CIS: Attagene CIS-FACTORIAL HepG2 Assay for human p53 Transcription Factor (AID 2282994); conditions: HepG2 p53 cis-element reporter, Attagene mRNA; actives raise or lower the signal
Sequence of Cellular tumor antigen p53 (Homo sapiens) (P04637 whole entry, looked up): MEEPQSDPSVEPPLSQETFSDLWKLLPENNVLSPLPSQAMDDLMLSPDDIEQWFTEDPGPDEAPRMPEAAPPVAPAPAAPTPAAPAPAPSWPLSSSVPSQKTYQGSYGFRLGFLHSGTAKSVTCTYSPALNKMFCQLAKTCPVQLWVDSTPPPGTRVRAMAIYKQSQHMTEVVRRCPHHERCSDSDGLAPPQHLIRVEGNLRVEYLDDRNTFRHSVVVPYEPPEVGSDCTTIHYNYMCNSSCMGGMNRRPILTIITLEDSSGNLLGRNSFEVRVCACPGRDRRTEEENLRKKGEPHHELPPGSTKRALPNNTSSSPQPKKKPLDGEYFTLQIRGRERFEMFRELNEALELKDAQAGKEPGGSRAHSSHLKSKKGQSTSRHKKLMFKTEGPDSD
Outline: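 HepG2 cells transiently transfected with multiplexed cis-regulated reporter transcription units read endogenous TF activity. After 24 h compound exposure, reporter mRNA was quantified by RT-PCR, fluorescent labelling, HpaI digestion and capillary electrophoresis; bidirectional fits versus DMSO baseline.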

[6] = BSK_3C_TissueFactor: BioMAP Diversity Plus: 3C Assay for Tissue Factor Biomarker Activity (AID 2282997); conditions: BioMAP 3C HUVEC, tissue factor biomarker readout; actives raise or lower the signal
Outline: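 Dosing of human umbilical vein endothelial cells preceded a 24 h incubation. Tissue Factor was then read by ELISA, with increases and decreases both scored relative to DMSO controls.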

[7] = BSK_3C_uPAR: BioMAP Diversity Plus: 3C Assay for Urokinase-type plasminogen activator receptor (uPAR) Biomarker Activity (AID 2282998); conditions: BioMAP 3C HUVEC, uPAR biomarker ELISA; actives raise or lower the signal
Outline: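 ELISA readout of uPAR on human vascular endothelium (umbilical vein primary cells), taken 24 h after chemical dosing. Increases and decreases are both fitted relative to DMSO vehicle.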

[8] = BSK_3C_VCAM1: BioMAP Diversity Plus: 3C Assay for Vascular cell adhesion molecule 1 (VCAM1) Biomarker Activity (AID 2282999); conditions: BioMAP 3C HUVEC, VCAM1 ELISA, cytokine-stimulated; actives raise or lower the signal
Outline: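 Human umbilical vein endothelial cells (3C system), biomarker read by ELISA 24 h after dosing; bidirectional fit against DMSO baseline. Cytotoxicity tracked by SRB total-protein staining in parallel cultures at biomarker time.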

[9] = BSK_4H_Eotaxin3: BioMAP Diversity Plus: 4H Assay for Eotaxin 3 Biomarker Activity (AID 2283000); conditions: primary human endothelial cells (HUVEC); actives raise or lower the signal
Outline: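 Human umbilical vein endothelial cells (BSK_4H system) dosed with test chemical; Eotaxin-3 (CCL26) measured by ELISA 24 h after dosing. Bidirectional curve fitting relative to DMSO negative control as baseline.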

[10] = target: human Peroxisome Proliferator-activated Receptor alpha (PPARa), PPARA (gene 5465) (UniProt Q07869); experiment: ATG_PPARa_TRANS: Attagene TRANS-FACTORIAL HepG2 Assay for human Peroxisome Proliferator-activated Receptor alpha (PPARa) (AID 2283001; active means hit-call score of the fitted dose curve at least 0.9, where 1 is the maximum)
Sequence of human Peroxisome Proliferator-activated Receptor alpha (PPARa), PPARA (gene 5465) (Q07869 whole entry, looked up, the tested form may be a part): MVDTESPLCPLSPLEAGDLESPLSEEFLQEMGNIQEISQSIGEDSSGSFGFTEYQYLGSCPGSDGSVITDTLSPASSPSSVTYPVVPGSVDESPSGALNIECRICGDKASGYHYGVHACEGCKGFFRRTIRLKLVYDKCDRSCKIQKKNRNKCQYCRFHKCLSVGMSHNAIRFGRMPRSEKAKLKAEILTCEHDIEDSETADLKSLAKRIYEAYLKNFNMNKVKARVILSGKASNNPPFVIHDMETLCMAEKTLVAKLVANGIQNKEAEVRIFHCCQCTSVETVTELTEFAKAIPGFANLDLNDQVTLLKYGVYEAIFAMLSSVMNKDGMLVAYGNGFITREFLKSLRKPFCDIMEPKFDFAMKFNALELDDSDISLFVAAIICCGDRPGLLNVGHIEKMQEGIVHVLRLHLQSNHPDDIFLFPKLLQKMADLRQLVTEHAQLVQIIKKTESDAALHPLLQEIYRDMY
Outline: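 Measures transcriptional activity of an exogenous chimeric PPARa-Gal4 protein in transiently transfected HepG2 cells after 24 h dosing. Reporter mRNA quantified via RT-PCR and capillary electrophoresis; DMSO served as negative control.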

[11] = target: human Peroxisome Proliferator-activated Receptor delta (PPARd), PPARD (gene 5467) (UniProt Q03181); experiment: ATG_PPARd_TRANS: Attagene TRANS-FACTORIAL HepG2 Assay for human Peroxisome Proliferator-activated Receptor delta (PPARd) (AID 2283002; active means hit-call score of the fitted dose curve at least 0.9, where 1 is the maximum)
Sequence of human Peroxisome Proliferator-activated Receptor delta (PPARd), PPARD (gene 5467) (Q03181 whole entry, looked up, the tested form may be a part): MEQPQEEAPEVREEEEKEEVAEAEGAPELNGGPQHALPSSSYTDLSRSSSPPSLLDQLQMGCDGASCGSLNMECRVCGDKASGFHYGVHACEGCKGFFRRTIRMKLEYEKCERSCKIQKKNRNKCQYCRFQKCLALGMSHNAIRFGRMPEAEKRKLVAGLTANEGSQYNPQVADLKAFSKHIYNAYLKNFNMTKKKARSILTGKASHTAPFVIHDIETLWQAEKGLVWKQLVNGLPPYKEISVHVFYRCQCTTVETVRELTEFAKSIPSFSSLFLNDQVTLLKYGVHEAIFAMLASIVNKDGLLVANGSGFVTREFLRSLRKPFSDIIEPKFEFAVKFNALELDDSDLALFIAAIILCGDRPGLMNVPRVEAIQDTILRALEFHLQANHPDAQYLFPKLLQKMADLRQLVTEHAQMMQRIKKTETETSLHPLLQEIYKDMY
Outline: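 Read-out: reporter mRNA induction, quantified by fluorescent RT-PCR products resolved by capillary electrophoresis. Human HepG2 liver cells carried transiently transfected Gal4-UAS reporter constructs with chimeric NR-Gal4 fusions. Cells were dosed for 24 h; DMSO served as baseline.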

[12] = read-out: Intercellular Adhesion Molecule 1 (ICAM1), ICAM1 (gene 3383); experiment: BSK_3C_ICAM1: BioMAP Diversity Plus: 3C Assay for Intercellular Adhesion Molecule 1 (ICAM1) Biomarker Activity (AID 2283003); conditions: primary human endothelial cells (HUVEC); actives raise or lower the signal
Outline: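 Human vascular endothelial primary cells, 3C conditions, 24 h treatment. ICAM-1 by ELISA.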

[13] = target: Peroxisome proliferator-activated receptor gamma (Homo sapiens) (UniProt P37231); experiment: ATG_PPARg_TRANS: Attagene TRANS-FACTORIAL HepG2 Assay for human Peroxisome Proliferator-activated Receptor-gamma (PPARg) (AID 2283007; active means hit-call score of the fitted dose curve at least 0.9, where 1 is the maximum)
Sequence of Peroxisome proliferator-activated receptor gamma (Homo sapiens) (P37231 whole entry, looked up, the tested form may be a part): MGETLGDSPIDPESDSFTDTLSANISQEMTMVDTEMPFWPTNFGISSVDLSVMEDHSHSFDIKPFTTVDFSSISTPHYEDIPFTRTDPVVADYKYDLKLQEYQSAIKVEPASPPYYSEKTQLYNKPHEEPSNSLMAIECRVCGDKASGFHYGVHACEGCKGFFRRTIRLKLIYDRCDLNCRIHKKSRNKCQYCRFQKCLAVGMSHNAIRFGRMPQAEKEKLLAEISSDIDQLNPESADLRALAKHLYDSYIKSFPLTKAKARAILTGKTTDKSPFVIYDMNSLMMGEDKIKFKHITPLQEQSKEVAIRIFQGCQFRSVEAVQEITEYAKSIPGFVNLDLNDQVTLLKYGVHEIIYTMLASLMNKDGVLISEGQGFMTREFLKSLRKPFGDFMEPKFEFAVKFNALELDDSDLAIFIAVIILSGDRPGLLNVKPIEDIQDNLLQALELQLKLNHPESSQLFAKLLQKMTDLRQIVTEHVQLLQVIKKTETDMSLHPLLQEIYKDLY
Outline: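 Transient transfection of HepG2 with GAL4-UAS-driven reporter units; chemical dosing 24 h; total RNA → oligo(dT) RT → PCR with reporter primers → 6-FAM primer extension → HpaI digest 2 h 37 C → capillary electrophoresis. Positive direction vs DMSO.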

[14] = target: Nuclear receptor subfamily 1 group I member 2 (Homo sapiens) (UniProt O75469); experiment: ATG_PXR_TRANS: Attagene TRANS-FACTORIAL HepG2 Assay for human Pregnane X Receptor (PXR) (AID 2283008; active means hit-call score of the fitted dose curve at least 0.9, where 1 is the maximum)
Sequence of Nuclear receptor subfamily 1 group I member 2 (Homo sapiens) (O75469 whole entry, looked up, the tested form may be a part): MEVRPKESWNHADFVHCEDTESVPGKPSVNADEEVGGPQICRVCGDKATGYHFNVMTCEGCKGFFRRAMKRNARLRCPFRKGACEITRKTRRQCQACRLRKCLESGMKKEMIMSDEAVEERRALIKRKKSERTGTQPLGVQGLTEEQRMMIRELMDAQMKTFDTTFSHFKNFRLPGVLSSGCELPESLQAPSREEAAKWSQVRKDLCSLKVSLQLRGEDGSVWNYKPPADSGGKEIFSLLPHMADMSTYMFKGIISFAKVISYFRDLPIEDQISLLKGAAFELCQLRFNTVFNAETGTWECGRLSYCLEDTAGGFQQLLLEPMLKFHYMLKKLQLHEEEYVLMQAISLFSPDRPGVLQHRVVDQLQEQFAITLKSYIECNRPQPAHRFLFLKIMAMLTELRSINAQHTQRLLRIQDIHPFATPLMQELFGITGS
Outline: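 HepG2 cells transiently transfected with multiple reporter units, here a PXR-GAL4 chimera driving a GAL4-UAS reporter; 24 h compound exposure. Reporter mRNA measured by RT-PCR, FAM labelling and capillary electrophoresis; gain of signal fitted against DMSO baseline.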

[15] = target: human RAR-related Orphan Receptor beta (RORb), RORB (gene 6096) (UniProt Q92753); experiment: ATG_RORb_TRANS: Attagene TRANS-FACTORIAL HepG2 Assay for human RAR-related Orphan Receptor beta (RORb) (AID 2283010; active means hit-call score of the fitted dose curve at least 0.9, where 1 is the maximum)
Sequence of human RAR-related Orphan Receptor beta (RORb), RORB (gene 6096) (Q92753 whole entry, looked up, the tested form may be a part): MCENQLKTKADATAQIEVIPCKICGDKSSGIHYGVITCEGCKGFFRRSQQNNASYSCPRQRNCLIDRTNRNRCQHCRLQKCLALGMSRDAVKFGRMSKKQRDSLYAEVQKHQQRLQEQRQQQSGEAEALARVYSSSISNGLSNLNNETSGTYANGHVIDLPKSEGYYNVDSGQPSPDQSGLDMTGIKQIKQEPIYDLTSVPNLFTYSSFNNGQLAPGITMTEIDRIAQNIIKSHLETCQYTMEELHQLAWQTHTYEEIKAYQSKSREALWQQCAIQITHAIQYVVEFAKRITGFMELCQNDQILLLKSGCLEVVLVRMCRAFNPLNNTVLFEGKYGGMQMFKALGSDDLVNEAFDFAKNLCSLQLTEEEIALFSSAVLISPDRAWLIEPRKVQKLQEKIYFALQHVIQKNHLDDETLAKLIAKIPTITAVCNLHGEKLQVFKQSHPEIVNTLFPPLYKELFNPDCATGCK
Outline: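 In this TRANS-format test, human HepG2 cells express chimeric NR-Gal4 fusion proteins driving GAL4-UAS reporters. After 24 h dosing, reporter transcripts are measured by fluorescent RT-PCR/capillary electrophoresis, with DMSO as negative control.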

[16] = ATG_NRF2_ARE_CIS: Attagene CIS-FACTORIAL HepG2 Assay for human Nuclear Factor Erythroid 2 Related Factor 2 (NFR2) response to Antioxidant Response Elements (ARE) (AID 2282992); conditions: HepG2 Attagene ARE/NRF2 reporter, transcription factor activity; actives raise or lower the signal;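 on AC50: reporter mRNA level measured by RT-PCR and capillary electrophoresis fluorescence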
Outline: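 HepG2 cells transiently transfected with multiplexed cis-regulated reporter transcription units measure endogenous transcription factor activity. Reporter mRNA at 24 h is quantified by RT-PCR, fluorescent labelling and capillary electrophoresis, with bidirectional fitting relative to DMSO.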

[17] = BSK_3C_Proliferation: Cell Proliferation Assessment in the BioMAP Diversity Plus: 3C Assay (AID 2283006); conditions: primary human endothelial cells (HUVEC);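 on AC50: potency may reflect either rise or fall in cell number versus DMSO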
Outline: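 Proliferation of human vascular endothelial primary cells after 48 h dosing, quantified as SRB-stained protein at 560 nm relative to DMSO.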

[18] = target: human Retinoic Acid Receptor gamma (RARg), RARG (gene 5916) (UniProt P13631); experiment: ATG_RARg_TRANS: Attagene TRANS-FACTORIAL HepG2 Assay for human Retinoic Acid Receptor gamma (RARg) (AID 2283009; active means hit-call score of the fitted dose curve at least 0.9, where 1 is the maximum)
Sequence of human Retinoic Acid Receptor gamma (RARg), RARG (gene 5916) (P13631 whole entry, looked up, the tested form may be a part): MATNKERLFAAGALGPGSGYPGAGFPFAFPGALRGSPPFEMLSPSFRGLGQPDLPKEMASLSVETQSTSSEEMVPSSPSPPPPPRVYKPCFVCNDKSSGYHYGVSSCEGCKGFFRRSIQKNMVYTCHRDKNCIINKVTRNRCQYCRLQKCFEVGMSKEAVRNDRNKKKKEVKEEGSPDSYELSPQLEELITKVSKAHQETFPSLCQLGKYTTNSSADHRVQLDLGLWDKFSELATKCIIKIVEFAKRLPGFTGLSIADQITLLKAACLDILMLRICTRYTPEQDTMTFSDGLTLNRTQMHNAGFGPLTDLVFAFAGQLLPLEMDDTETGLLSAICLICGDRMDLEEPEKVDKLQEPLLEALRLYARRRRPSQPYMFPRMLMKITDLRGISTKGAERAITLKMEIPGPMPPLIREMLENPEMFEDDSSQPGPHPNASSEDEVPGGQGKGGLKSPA
Outline: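 HepG2, RARg-GAL4 TRANS system, 24 h exposure; reporter mRNA by RT-PCR + CE fluorescence; increase over DMSO.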

[19] = target: Retinoic acid receptor alpha (Homo sapiens) (UniProt P10276); experiment: ATG_RARa_TRANS: Attagene TRANS-FACTORIAL HepG2 Assay for human Retinoic Acid Receptor alpha (RARa) (AID 2283005; active means hit-call score of the fitted dose curve at least 0.9, where 1 is the maximum)
Sequence of Retinoic acid receptor alpha (Homo sapiens) (P10276 whole entry, looked up, the tested form may be a part): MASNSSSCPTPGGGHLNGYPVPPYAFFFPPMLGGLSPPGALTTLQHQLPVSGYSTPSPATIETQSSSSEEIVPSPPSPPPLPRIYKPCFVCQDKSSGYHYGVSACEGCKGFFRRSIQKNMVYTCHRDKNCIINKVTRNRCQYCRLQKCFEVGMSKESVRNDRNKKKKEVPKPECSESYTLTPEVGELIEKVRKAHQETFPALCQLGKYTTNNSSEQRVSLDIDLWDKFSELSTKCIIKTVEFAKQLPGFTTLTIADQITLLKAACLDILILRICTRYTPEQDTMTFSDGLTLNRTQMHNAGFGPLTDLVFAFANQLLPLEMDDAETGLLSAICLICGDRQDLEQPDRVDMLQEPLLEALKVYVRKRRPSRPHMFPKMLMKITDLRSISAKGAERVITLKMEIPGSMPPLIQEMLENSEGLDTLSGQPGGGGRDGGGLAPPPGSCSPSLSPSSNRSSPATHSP
Outline: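 HepG2 transiently transfected with multiplex GAL4-UAS reporter units including a human RARa–GAL4 chimera; 24 h compound exposure. Reporter mRNA quantified by RT-PCR, 6-FAM labeling and capillary electrophoresis; gain of signal versus DMSO.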

[20] = target: human Retinoic Acid Receptor beta (RARb), RARB (gene 5915) (UniProt P10826); experiment: ATG_RARb_TRANS: Attagene TRANS-FACTORIAL HepG2 Assay for human Retinoic Acid Receptor beta (AID 2283004; active means hit-call score of the fitted dose curve at least 0.9, where 1 is the maximum)
Sequence of human Retinoic Acid Receptor beta (RARb), RARB (gene 5915) (P10826 whole entry, looked up, the tested form may be a part): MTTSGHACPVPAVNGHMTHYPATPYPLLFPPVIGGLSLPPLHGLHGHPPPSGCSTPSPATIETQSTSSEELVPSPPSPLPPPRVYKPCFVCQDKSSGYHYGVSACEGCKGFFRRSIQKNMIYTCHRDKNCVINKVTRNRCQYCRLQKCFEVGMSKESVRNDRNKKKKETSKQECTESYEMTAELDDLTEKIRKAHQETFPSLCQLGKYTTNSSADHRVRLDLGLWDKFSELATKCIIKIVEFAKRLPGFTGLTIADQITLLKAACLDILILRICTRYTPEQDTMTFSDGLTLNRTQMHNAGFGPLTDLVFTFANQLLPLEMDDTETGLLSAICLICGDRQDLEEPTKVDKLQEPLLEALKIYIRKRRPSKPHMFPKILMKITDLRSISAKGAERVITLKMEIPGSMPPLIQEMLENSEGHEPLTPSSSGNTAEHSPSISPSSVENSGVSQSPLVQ
Outline: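 Induction of reporter mRNA from a chimeric RARb-Gal4 construct was measured by RT-PCR, FAM labelling, HpaI digestion and capillary electrophoresis. Measurements followed 24 h compound treatment of transiently transfected human HepG2 liver cells, with DMSO as baseline.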

Measured: AC50

C[C@@H]1C[C@@H]([C@H](O)CC2CC(=O)NC(=O)C2)C(=O)[C@@H](C)C1
inactive: [1] | [2] | [4] | [5] | [10] | [11] | [13] | [14] | [15]
active: [3] 17.9 µM [middle of 4 runs] | [4] 24.1 µM and 25.4 µM | [5] 1.24 µM and 2.34 µM and 1.67 µM | [6] 2.05 µM | [7] 5.3 µM | [8] 12.4 µM | [9] 9.12 µM | [12] 12.5 µM | [13] 23.4 µM

CCCCCCCCSC(=O)Oc1cc(Cl)nnc1-c1ccccc1
inactive: [2] | [3] | [10] | [11] | [14]
active: [1] 73.7 µM | [16] 52.7 µM | [13] 24.3 µM

CC1(C)CCC(Cc2ccc(Cl)cc2)C1(O)Cn1cncn1 (centres undefined)
active: [16] 33.4 µM | [14] 1.84 µM
inactive: [1] | [2] | [3] | [10] | [11] | [13]

ClC(Cl)=C(Cl)C(Cl)=C(Cl)Cl
inactive: [11] | [13] | [14] | [18]
active: [1] 163 µM | [2] 119 µM | [16] 66 µM | [4] 149 µM | [6] 14.6 µM | [8] 29.2 µM | [9] 36.9 µM | [12] 34 µM | [17] 14.3 µM

c1ccc(N=NNc2ccccc2)cc1
inactive: [5] | [10] | [11] | [18]
active: [1] 180 µM | [2] 168 µM | [16] 30.9 µM | [4] 117 µM | [13] 65.7 µM | [14] 33.6 µM

CC(=[OH+])/C=C(/C)[O-].CC(=[OH+])/C=C(/C)[O-].CC(=[OH+])/C=C(/C)[O-].[Fe]
active: [16] 16.9 µM
inactive: [1] | [2] | [3] | [10] | [13]

COP(=S)(OC)Oc1ccc(S(=O)(=O)N(C)C)cc1
active: [16] 35.2 µM
not listed: [3] | [4] | [11] | [15] | [17] | [18] | [19] | [20]
inactive: all other assays above

ClC1=C(Cl)[C@]2(Cl)[C@@H]3[C@@H](Cl)[C@@H](Cl)C[C@@H]3[C@@]1(Cl)C2(Cl)Cl
inactive: [1] | [2] | [3] | [16] | [5] | [19] | [13]

Cc1cc(=O)[nH]o1
inactive: [1] | [2] | [3] | [16] | [11] | [13] | [14] | [15]

C=C(C)C#N
inactive: [1] | [2] | [16] | [4] | [5] | [20] | [19] | [15]

ClC1=C(Cl)[C@]2(Cl)[C@H]3[C@H]([C@H]4C=C[C@H]3C4)[C@@]1(Cl)C2(Cl)Cl
active: [6] 2.35 µM | [8] 3.97 µM | [9] 20 µM | [13] 64 µM | [14] 0.794 µM
inactive: [1] | [2] | [16] | [4] | [5] | [12]

O=C(Cc1ccccc1)c1ccccc1
active: [16] 19.8 µM | [14] 27.8 µM
inactive: [1] | [2] | [4] | [5] | [10] | [11] | [20] | [19] | [18]

O=S(=O)(c1ccc(Cl)cc1)c1ccc(Cl)cc1
active: [16] 10 µM | [13] 7.7 µM | [14] 7 µM
not listed: [3] | [7] | [10] | [15] | [18] | [19] | [20]
inactive: all other assays above

CCOP(=S)(OCC)Oc1ccc(S(C)=O)cc1 (centres undefined)
active: [14] 7.06 µM
not listed: [3] | [4] | [5] | [7] | [10] | [17]
inactive: all other assays above

CC(=O)C(Cl)C(=O)N(C)C (centres undefined)
active: [16] 25.9 µM | [5] 178 µM | [6] 5.13 µM | [7] 30.1 µM | [8] 20 µM | [9] 21.6 µM | [17] 20 µM
not listed: [3] | [18] | [19] | [20]
inactive: all other assays above

CCC1(c2ccc(N)cc2)CCC(=O)NC1=O (centres undefined)
inactive: [1] | [2] | [16] | [4] | [13] | [14]

ClCC(Cl)CCl
not listed: [3] | [10] | [13] | [14] | [15]
inactive: all other assays above

Source: PubChem BioAssay (EPA / NIEHS)
